# Unmarked numbers belong to inactive results. This is one part of the list. Activity calls are given as the source filed them. Unless noted, the rule behind the calls is not given here.
# Columns and labels:
# [1] = Brca1-Bard1 BiLC signal decrease – luminescence, single concentration, counter-screen for Mdm2/MdmX interaction inhibitor project, confirmation (AID 504668); details: Brca1/Bard1 bimolecular luciferase complementation counterscreen, at 8 µM, active compounds read high
# [2] = apoptosome-driven caspase-3 activation blockers – biochemical, fluorescence, DEVD-Rh110, 20 µM, confirmation (AID 504614;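 active = mean inhibition of at least 40% at 20 µM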;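 note: plate controls were DMSO wells for no effect and DEVD-CHO caspase inhibitor control wells for full effect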); details: reconstituted apoptosome, caspase-3 DEVD-Rh110 fluorescence; at 20 µM; active compounds read high
# [3] = detection-step artefacts after completed caspase reaction – biochemical, fluorescence, Rh110, 20 µM, artefact control for Apaf-1 inhibitor project, confirmation (AID 504615;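 active = signal rise of 40% or more at 20 µM, treated as a fluorescence artifact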); details: quenched caspase reaction, at 20 µM, active compounds read high
# [4] = fluorescence interference of Apaf-1 inhibitor hits, dose response, artefact control for Apaf-1 inhibitor project (AID 588538); details: fluorescence interference counterscreen, Apaf-1 assay format
# [5] = HIF-2a driven luciferase blockers, single dose – luminescence, 786-0 RCC cells, confirmation (AID 651580;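 active = mean inhibition across four replicates of at least 40 percent at the single tested concentration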); details: HIF-2a luciferase reporter luminescence, overnight, at 18.8 µM, active compounds read high
# [6] = HIF-1a luciferase reporter signal reduction – MiaPaCa-2 cells, single concentration, counter-screen for HIF-2a inhibitor project, confirmation (AID 651589;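 active = mean inhibition of the reporter signal across four replicates at the single tested dose of 50% or more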); details: MiaPaCa-2 HIF-1a luciferase reporter, desferoxamine, overnight; at 18.8 µM; active compounds read high
smiles,measurement,setting,value
CCn1c(-c2ccc(C)cc2)nn(CC(=O)NCCc2ccccc2)c1=S,inhibition,[1],31.4% (active)
O=C(CSCC(=O)Nc1ccccc1)N/N=C/c1c(O)ccc2ccccc12,inhibition,[1],28.3% (active)
COC(=O)c1ccc2nc(NC(=O)CCS(=O)(=O)c3ccccc3)sc2c1,inhibition,[1],27.4% (active)
Cc1ccc(/C=N/NC(=O)c2c(-c3ccccc3)noc2C)c(O)c1,inhibition,[1],31.1% (active)
Oc1c(CN2CCCC2)cc(COCc2ccccc2)c2cccnc12,inhibition,[1],32.2% (active)
CC1=NN(c2nc(-c3ccc(C)cc3)cs2)C(=O)C1N=Nc1ccccc1O (stereo unspecified),inhibition,[1],32.5% (active)
CCOc1cc(/C=C2/NC(=O)N(CC(=O)Nc3cccc(C)c3)C2=O)ccc1OC,inhibition,[1],32.2% (active)
Brc1ccc2ncnc(Nc3ccc(N4CCOCC4)cc3)c2c1,inhibition,[1],25.5% (active)
COc1ccc(Cc2nnc(N/N=C/c3ccc(O)cc3)[nH]c2=O)cc1OC,inhibition,[1],24.8% (active)
CC(C)(C)c1cc(Cl)c(O)c(NC(=S)NC(=O)c2cccnc2)c1,inhibition,[1],35.2% (active)
COc1ccc2c(C(=O)CCl)c[nH]c2c1,inhibition,[1],24.1% (active)
O=C1c2ccccc2NC(c2ccc(-c3ccc(Br)cc3)o2)N1O (stereo unspecified),inhibition,[1],31% (active)
O=C(CCl)Nc1cn(-c2ccccc2)nc1-c1ccccc1,inhibition,[1],33.7% (active)
CCS(=O)(=O)c1nnnn1-c1ccccc1S(C)(=O)=O,inhibition,[1],34.3% (active)
COCCNC(=O)Nc1ccc2nc(-c3ccco3)c(-c3ccco3)nc2c1,inhibition,[2],40.9% (active)
same,activation (fluorescence interference),[3],-1.4%
same,IC50,[4],> 100 µM
same,inhibition,[5],-38.7%
same,inhibition,[6],8.69%
COc1ccc([C@@H]2[C@@H]3C(=O)N(C(C)(C)C)C(=O)[C@@H]3[C@]3(Cc4ccc(Cl)cc4)C(=O)N(c4ccc(Br)cc4)C(=O)N23)cc1,inhibition,[1],26.6% (active)
COc1cccc(/C=C2\SC(=S)N(CCCC(=O)N3CCCC3)C2=O)c1,inhibition,[1],35% (active)
O=C(N/N=C/c1cc(Br)ccc1O)c1cccc(N2CCCC2=O)c1,inhibition,[1],31.4% (active)
CC(C)c1cc(C(=O)NC2CCCc3c2cnn3-c2ccccc2F)no1 (stereo unspecified),inhibition,[1],29.3% (active)
CCOc1ccccc1CNC(=O)C1CCCN(c2nnc(C)c3c(C)n(-c4ccccc4)nc23)C1 (stereo unspecified),inhibition,[1],33.6% (active)
Oc1ccccc1CNc1ccc(Br)cn1,inhibition,[1],28.8% (active)
Cc1ccc(C(C)C)c(OCc2nn(CC(=O)c3ccc(Cl)cc3)c3[n+]2CCCCC3)c1,inhibition,[1],25% (active)
O=c1c2ccccc2nc(/C=C/c2cc(Br)ccc2O)n1CCO,inhibition,[1],32.4% (active)
CC(=O)O[C@@H]1C[C@H]2C(C)(C)C(=O)C=C[C@]2(C)[C@H]2CC[C@@]3(C)[C@H](c4ccoc4)OC(=O)[C@H]4O[C@]43[C@@]21C,inhibition,[1],33.8% (active)
O=C(COc1ccc(F)cc1Cl)Nc1nc(-c2ccccn2)cs1,inhibition,[1],33.8% (active)
CC(=O)c1ccc(NC(=O)c2cc(CC(C)C)nc3ccccc23)cc1,inhibition,[1],33.6% (active)
N=c1c(S(=O)(=O)c2ccc(Cl)cc2)cc2c(=O)n3ccccc3nc2n1CCc1ccccc1,inhibition,[1],24.9% (active)
CN(CC(=O)Nc1ccccc1Cl)C(=O)COC(=O)c1nc(Cl)c(Cl)c(Cl)c1Cl,inhibition,[1],30.8% (active)
Cc1cccc(/C=N/NC(=O)c2c(-c3ccccc3)noc2C)c1O,inhibition,[1],35.6% (active)
COc1ccccc1OCC(=O)N/N=C/c1c(O)ccc2ccccc12,inhibition,[1],27.8% (active)
N=c1n(CCN2CCCCC2)c2ccccc2n1CC(O)c1cccc(Br)c1 (stereo unspecified),inhibition,[1],34.4% (active)
O=C(CCS(=O)(=O)c1ccc(Cl)cc1)Nc1nc(-c2ccncc2)cs1,inhibition,[1],25.6% (active)
CCc1ccc(NC(=O)[C@H](Cc2c[nH]c3ccccc23)NC(=O)[C@@H]2Cc3ccccc3CN2)cc1,inhibition,[1],24.1% (active)
CCOc1ccc(/C=C/C(O)=C2/C(=O)NC3(C)CC2c2ccccc2O3)cc1OC (stereo unspecified),inhibition,[1],23.4% (active)
CC[C@@H](C(=O)[C@@H](C)[C@@H](O)[C@H](C)CCc1ccc(C)c(O)c1C(=O)O)[C@H]1O[C@](CC)([C@H]2CC[C@](O)(CC)[C@H](C)O2)C[C@@H]1C,inhibition,[1],35.2% (active)
COc1ccccc1NCC(=O)N/N=C/c1c(O)ccc2ccccc12,inhibition,[1],24.6% (active)
CCN1C(=O)C2(Nc3ccccc3-c3nc4ccccc4n32)c2cc(OC)ccc21 (stereo unspecified),inhibition,[1],23.7% (active)
Cc1cc(C(=O)CCl)c(C)n1CCc1ccc(F)cc1,inhibition,[1],34.4% (active)
CC(=O)Oc1c(-c2ccc(Br)o2)oc2ccccc2c1=O,inhibition,[1],29.9% (active)
Cc1ccc(N=Nc2ccc(O)c3ncccc23)cc1C,inhibition,[1],25.6% (active)
O=C(Nc1c2ccccc2nc2ccccc12)C(Cl)(Cl)Cl,inhibition,[1],33.7% (active)
COc1ccc(-n2c(C)c([N+](=O)[O-])c3ccc(O)c(CN4CCCCC4)c32)cc1,inhibition,[1],28.9% (active)
Cc1ccccc1-c1cc(C(=O)Nc2nc3c(s2)CCCC3)c2ccccc2n1,inhibition,[1],34.9% (active)
O=C(N/N=C/c1cc(Br)ccc1O)c1ccccc1Cl,inhibition,[1],35.3% (active)
COc1ccc(NC(=O)c2cc3c(CO)cnc(C)c3oc2=Nc2cccc(F)c2)c(OC)c1,inhibition,[1],27.9% (active)
O=C1c2ccccc2NC(c2ccc(Cl)cc2Cl)N1O (stereo unspecified),inhibition,[1],30.7% (active)
O=C(Oc1ccnc2cc(Cl)ccc12)N1CCCCCC1,inhibition,[1],30% (active)
Cc1ccccc1OCC(O)Cn1c(=N)n(Cc2ccccc2)c2ccccc21 (stereo unspecified),inhibition,[1],28.9% (active)
CN(C)CCNC(=O)/C(=C/c1ccc(-c2ccc(Cl)cc2Cl)o1)NC(=O)c1ccccc1,inhibition,[1],26.3% (active)
O=C(CN1C(=O)/C(=C/c2ccccc2)SC1=S)N1CCN(CCc2ccccn2)CC1,inhibition,[1],24.3% (active)
CC(Oc1ccc(F)cc1)C(=O)Nc1nc(-c2ccccn2)cs1 (stereo unspecified),inhibition,[1],35.6% (active)
CC(Oc1cccc(Br)c1)C(=O)NNC(=O)c1ccccn1 (stereo unspecified),inhibition,[1],35.8% (active)
